Several values for one entry are separate records, joined by “and”; a condition that tells them apart may be missing. Equal values may be shown once. Inconclusive results are not listed. More than one record can exist for a structure, and the calls need not agree. Activity calls are given as the source filed them. Unless noted, calls follow the shape of the dose curve; as a rule, active = well fitted curve in the direction sought with a large enough effect in the repeat runs; inconclusive = weak or mixed curves; inactive = no such curve, though single readings can be large; an effect the other way counts as inactive or inconclusive.

The source of these data is PubChem BioAssay (Tox21).

Assay [1] is described as follows: qHTS assay to test for compound auto fluorescence at 535 nm (green) in HEK293 cells (AID 720680). For orientation: Quantitative high-throughput screening tests each substance at several concentrations.
Assay [2] can be described thus: qHTS assay to test for compound auto fluorescence at 460 nm (blue) in HEK293 cell free culture (AID 720681). The method in brief: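 Compounds were added to cell-free DMEM with 10% FBS and fluorescence read directly. The blue channel used 405 nm excitation and 460 nm emission, with triamterene as the reference fluorophore.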
Assay [3] in a line: qHTS assay to test for compound auto fluorescence at 535 nm (green) in HEK293 cell free culture (AID 720682). A digest of the protocol:
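Cell-free medium (DMEM, 10% FBS) receives compound or DMSO by pintool. Plate read directly at Ex 485/Em 535 nm. Signal converted to fluorescein equivalency.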

Assay [4] is described as follows: qHTS assay to test for compound auto fluorescence at 590 nm (red) in HEK293 cell free culture (AID 720683). The method in brief: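 Cell-free wells of DMEM with 10% FBS received compound, and intrinsic fluorescence was read at excitation/emission 540/590 nm. Values expressed as equivalence to Rose Bengal sodium.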
Assay [5] in a line: qHTS assay to test for compound auto fluorescence at 590 nm (red) in HepG2 cell free culture (AID 720684). A digest of the protocol:
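Compound was pinned into wells holding MEM with 10% FBS and no cells, and red fluorescence was read at Ex/Em 540/590 nm. Signal is expressed as auto fluorescence equivalency relative to Rose Bengal sodium.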

Assay [6] is described as follows: qHTS assay to test for compound auto fluorescence at 535 nm (green) in HepG2 cell free culture (AID 720686).
A short description of assay [7]: qHTS assay to test for compound auto fluorescence at 460 nm (blue) in HepG2 cells (AID 720687). The method in brief: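 HepG2 cells in MEM with 10% FBS, attached overnight at 37 C, were exposed to compound or DMSO for 1 hr at 37 C, 5% CO2. Blue fluorescence was read at 405/460 nm, with triamterene as reference fluorophore.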
The target of assay [8] is Glucocorticoid receptor (Homo sapiens) (UniProt P04150). The experiment in a line: qHTS assay to identify small molecule agonists of the glucocorticoid receptor (GR) signaling pathway (AID 720691; active = well fitted activation curve with a large enough effect in the signal ratio in the repeat runs, not every such curve was filed as active; the % refers to the signal ratio). The method in brief:
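Reporter read-out: fluorescence intensity following 2 h room-temperature LiveBLAzer B/G FRET substrate loading. Prior step: GR-bla HeLa cells held 4 h, then treated 18 h at 37 C.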

Assay [9] shares this target. The experiment in a line: qHTS assay to identify small molecule antagonists of the glucocorticoid receptor (GR) signaling pathway (AID 720692; active = well fitted inhibition curve with a large enough effect in the signal ratio in the repeat runs, not every such curve was filed as active; the % refers to the signal ratio; also: potency is read from the fitted curve at half-maximal effect). The method in brief: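 Dexamethasone (5 nM final) stimulated a stably integrated GRE-beta-lactamase reporter in HeLa cells during 18 h co-incubation with compounds; signal was quantified as fluorescence intensity of B/G FRET substrate after 2 h.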

Assay [10] can be described thus: qHTS assay to identify small molecule antagonists of the glucocorticoid receptor (GR) signaling pathway - cell viability counter screen (AID 720693). Also: nearly all actives have a fitted effect of over 55% in size.
A short description of assay [11]: qHTS assay for identifying genotoxic compounds that show differential cytotoxicity against isogenic chicken DT40 cell lines with known DNA damage response pathways - wild type cell line (AID 743012). Also: nearly all actives have a fitted effect of over 60% in size. Also: potency is read from the fitted curve at half-maximal effect. A digest of the protocol:
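Using parental DT40 (300 cells/well), compounds delivered in DMSO incubate 40 h at 37 C/5% CO2. CellTiter-Glo reagent then stands 30 min at room temperature, and luminescence gives cell viability.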

A short description of assay [12]: qHTS assay for identifying genotoxic compounds that show differential cytotoxicity against isogenic chicken DT40 cell lines with known DNA damage response pathways - Rev3 mutant cell line (AID 743014). Also: nearly all actives have a fitted effect of over 55% in size. Also: potency is read from the fitted curve at half-maximal effect.
Assay [13] can be described thus: qHTS assay for identifying genotoxic compounds that show differential cytotoxicity against isogenic chicken DT40 cell lines with known DNA damage response pathways - Rad54/Ku70 mutant cell line (AID 743015). Also: nearly all actives have a fitted effect of over 60% in size. Also: potency is read from the fitted curve at half-maximal effect.
Assay [14] can be described thus: qHTS assay to identify small molecule antagonists of the androgen receptor (AR) signaling pathway - cell viability counter screen (AID 743033; also: nearly all actives have a fitted effect of over 45% in size; also: potency is read from the fitted curve at half-maximal effect).
Assay [15] can be described thus: qHTS assay to identify small molecule antagonists of the androgen receptor (AR) signaling pathway using the MDA cell line - cell viability counter screen (AID 743041; also: nearly all actives have a fitted effect of over 45% in size). The method in brief:
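MDA-kb2 AR-luc cells (MMTV-luciferase, AR/GR responsive) treated with compounds plus R1881 agonist for 16 h at 37C. CellTiter-Fluor added at 15.5 h; fluorescence read after 30 min in the same wells.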

Assay [16] is described as follows: qHTS assay to identify small molecule antagonists of the thyroid receptor (TR) signaling pathway - cell viability counter screen (AID 743064). Also: nearly all actives have a fitted effect of over 50% in size. Also: potency is read from the fitted curve at half-maximal effect. A digest of the protocol: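 GH3.TRE-Luc cells, 4 h pre-plating; cpd + T3 1 nM final; 37 °C 23.5 h; CellTiter-Fluor 30 min; fluorescence read.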
The nature of assay [17]: qHTS assay to identify small molecule antagonists of the thyroid receptor (TR) signaling pathway (AID 743065). Also: nearly all actives have a fitted effect of over 55% in size. Also: potency is read from the fitted curve at half-maximal effect. A digest of the protocol: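 GH3.TRE-Luc rat pituitary cells (two TREs driving luciferase) were dosed with compound, then stimulated with 1 nM T3 (final) for 23.5 h at 37 C. ONE-Glo luminescence was the read-out, with CellTiter-Fluor fluorescence as the cytotoxicity counter-screen.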

The target in assay [18] is Androgen receptor (Homo sapiens) (UniProt P10275). Kind of assay: qHTS assay to identify small molecule agonists of the androgen receptor (AR) signaling pathway (AID 743036; active = well fitted activation curve with a large enough effect in the signal ratio in the repeat runs, with a control signal flat, not every such curve was filed as active; the % refers to the signal ratio). The method in brief:
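AR-bla HEK293 cells, 2,000/well; 4 h preincubation 37C/5% CO2; compound (DMSO) 16 h at 37C; LiveBLAzer B/G FRET substrate 2 h RT; fluorescence intensity read-out.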

The target is the same in assay [19]. Kind of assay: qHTS assay to identify small molecule antagonists of the androgen receptor (AR) signaling pathway using the MDA cell line (AID 743042; also: nearly all actives have a fitted effect of over 55% in size). A digest of the protocol: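 MDA-kb2 breast carcinoma cells carrying MMTV-luciferase (AR/GR responsive) were co-treated with compounds and the agonist R1881 for 16 h at 37C. Inhibition read as ONE-Glo luminescence; CellTiter-Fluor fluorescence measured in parallel for cytotoxicity.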

Sequence of Glucocorticoid receptor (Homo sapiens) (P04150 whole entry, looked up): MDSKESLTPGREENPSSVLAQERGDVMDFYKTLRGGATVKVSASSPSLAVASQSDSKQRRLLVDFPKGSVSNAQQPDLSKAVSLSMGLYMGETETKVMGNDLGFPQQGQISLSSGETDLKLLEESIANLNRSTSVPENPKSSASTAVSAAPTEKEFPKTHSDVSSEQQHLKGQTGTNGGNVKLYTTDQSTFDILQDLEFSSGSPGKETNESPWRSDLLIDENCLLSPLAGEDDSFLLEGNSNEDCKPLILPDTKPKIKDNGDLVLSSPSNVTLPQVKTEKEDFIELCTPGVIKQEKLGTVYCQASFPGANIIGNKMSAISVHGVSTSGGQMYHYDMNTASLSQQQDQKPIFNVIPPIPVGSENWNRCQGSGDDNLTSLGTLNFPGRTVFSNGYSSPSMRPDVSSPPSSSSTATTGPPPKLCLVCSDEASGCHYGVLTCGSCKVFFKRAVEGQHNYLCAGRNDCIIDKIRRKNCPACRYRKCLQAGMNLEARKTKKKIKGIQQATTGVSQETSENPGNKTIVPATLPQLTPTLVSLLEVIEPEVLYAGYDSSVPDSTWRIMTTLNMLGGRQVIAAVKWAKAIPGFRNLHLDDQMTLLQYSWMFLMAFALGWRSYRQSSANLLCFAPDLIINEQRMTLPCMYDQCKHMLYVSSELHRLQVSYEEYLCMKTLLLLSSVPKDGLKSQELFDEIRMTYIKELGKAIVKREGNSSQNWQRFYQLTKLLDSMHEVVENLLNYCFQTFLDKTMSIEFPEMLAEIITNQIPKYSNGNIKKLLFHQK
Sequence of Androgen receptor (Homo sapiens) (P10275 whole entry, looked up): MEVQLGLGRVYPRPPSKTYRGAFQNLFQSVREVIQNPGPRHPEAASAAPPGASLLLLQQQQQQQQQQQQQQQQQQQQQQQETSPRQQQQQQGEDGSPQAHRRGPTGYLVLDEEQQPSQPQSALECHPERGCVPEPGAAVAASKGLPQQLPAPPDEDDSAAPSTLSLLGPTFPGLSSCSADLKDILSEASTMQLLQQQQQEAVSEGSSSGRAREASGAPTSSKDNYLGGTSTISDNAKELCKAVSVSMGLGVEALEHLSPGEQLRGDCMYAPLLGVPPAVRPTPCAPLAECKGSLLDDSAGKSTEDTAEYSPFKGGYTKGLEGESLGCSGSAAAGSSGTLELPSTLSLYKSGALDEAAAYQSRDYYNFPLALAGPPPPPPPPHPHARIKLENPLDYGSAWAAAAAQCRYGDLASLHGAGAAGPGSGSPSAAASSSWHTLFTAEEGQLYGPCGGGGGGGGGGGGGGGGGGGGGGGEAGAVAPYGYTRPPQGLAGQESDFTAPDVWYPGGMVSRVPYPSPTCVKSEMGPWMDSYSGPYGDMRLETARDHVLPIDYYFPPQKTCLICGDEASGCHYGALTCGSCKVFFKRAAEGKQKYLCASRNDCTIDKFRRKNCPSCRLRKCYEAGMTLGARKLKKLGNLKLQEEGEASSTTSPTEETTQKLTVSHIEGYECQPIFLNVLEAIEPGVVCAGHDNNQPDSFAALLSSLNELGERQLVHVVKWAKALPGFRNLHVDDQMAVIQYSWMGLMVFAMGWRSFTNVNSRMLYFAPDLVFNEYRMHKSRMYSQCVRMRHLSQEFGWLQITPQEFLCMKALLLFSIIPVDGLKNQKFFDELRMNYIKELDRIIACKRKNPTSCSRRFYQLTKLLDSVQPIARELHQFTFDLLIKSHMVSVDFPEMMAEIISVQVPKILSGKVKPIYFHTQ

`O=C(/C=C/c1ccccc1)OCc1ccccc1`: the Potency entry in assay [1], in assay [3], in [4], in [5], in [6] and in assay [8] was “inactive” in each case. The Potency result in [9], in [10], in [14], in assay [15], in assay [16] and in assay [17] was “inactive” each time. The call in [2] and in [7] was inactive. For the same compound, the Potency result is “inactive and 54.5 µM (active)” in [11]; “inactive and 38.6 µM (active)” in [12]; “inactive and 43.3 µM (active)” in assay [13].

Consider `CCCCCCCCCCCO`, for which the Potency result in assay [1], in assay [3], in [4], in assay [5], in [6] and in assay [10] was “inactive” throughout. Also, the Potency result in assay [14] and in [15] was “inactive” in each case. The compound was called inactive in [2] and in assay [7]. Moreover, the Potency entry in assay [11] was “inactive and 48.6 µM (active)”; in assay [12], “inactive and 54.5 µM (active)”; in [13] it was “inactive and 61.1 µM (active)”; in [16], “inactive and 30.6 µM (active)”.

On to `COC(=O)C1=C(C)NC(C)=C(C(=O)OCCN(C)Cc2ccccc2)C1c1cccc([N+](=O)[O-])c1` (stereo not given), for which the Potency result in assay [1], in assay [3], in assay [4], in [5], in [6] and in [10] was “inactive” in each case. Moreover, the Potency entry in assay [15] is “inactive”. The outcome in assay [2] and in assay [7] was inactive. The Potency in [9] was 23.9 µM (active) and 43.4 µM (active); in assay [11], 9.44 µM (active) and 19.2 µM (active); in [12], 11.9 µM (active) and 21.6 µM (active); in assay [13], 10.6 µM (active) and 19.2 µM (active); in [14], 48.7 µM (active); in assay [16] it was 13.3 µM (active) and 19.2 µM (active).

With `C[C@]12CCC(=O)C=C1CC[C@@H]1[C@@H]2C(=O)C[C@@]2(C)[C@H]1CC[C@]2(O)C(=O)CO`, the Potency entry in [1], in assay [3], in assay [4], in assay [5], in [6] and in assay [10] was “inactive” each time. The Potency result in assay [14], in assay [15], in assay [16] and in assay [17] was “inactive” each time. Moreover, the result in [2] and in assay [7] was inactive. The Potency in assay [9] was 9.52 µM (active) and 6.92 µM (active); in assay [11] it was “inactive and 61.1 µM (active)”; in [13] it was “inactive and 68.6 µM (active)”.

Turning to `O=CCc1ccccc1`, the Potency result in assay [1], in [3], in assay [4], in assay [5], in assay [6] and in assay [8] was “inactive” in each case. For the same compound, the Potency entry in assay [9], in assay [10], in [11], in assay [12], in assay [14] and in assay [15] was “inactive” each time. The Potency entry in assay [16] and in assay [17] was “inactive” each time. Also, the compound was called inactive in assay [2] and in assay [7]. Further, the Potency entry in assay [13] was “inactive and 54.5 µM (active)”.

In the case of `Cc1cccc(C(=O)O)c1`, the Potency result in assay [1], in assay [3], in [4], in assay [5], in assay [6] and in [10] was “inactive” throughout. For the same compound, the Potency result in [11], in [12], in assay [13], in assay [14], in assay [15] and in assay [19] was “inactive” each time. For the same compound, the Potency result in [16] is “inactive”. For the same compound, the outcome in assay [2], in [7] and in [18] was inactive.

As for `O=C(OCc1ccccc1)c1ccccc1O`, the Potency result in assay [1], in assay [3], in assay [4], in assay [5], in assay [6] and in assay [8] was “inactive” in each case. The Potency entry in assay [9], in assay [10], in assay [14], in assay [15] and in [16] was “inactive” each time. Further, the result in assay [2] and in assay [7] was inactive.

Turning to `COc1ccccc1/C=C/C=O`, the Potency result in [1], in [3], in assay [4], in assay [5], in [6] and in assay [8] was “inactive” throughout. The Potency result in assay [9], in [10], in assay [14] and in assay [15] was “inactive” each time. Moreover, the call in assay [2] and in assay [7] was inactive. Moreover, the Potency in assay [12] is 62.8 µM (active); in assay [13], 31.4 µM (active) and 54.5 µM (active); in [16] it was 55.9 µM (active); in [17], 62.8 µM (active).

Turning to `CCOC(=O)C(C#N)=C(c1ccccc1)c1ccccc1`, the Potency entry in assay [1], in assay [3], in [4], in assay [5], in assay [6] and in assay [10] was “inactive” each time. Further, the Potency result in assay [14], in [15] and in [16] was “inactive” in each case. Also, the outcome in [2] and in assay [7] was inactive. The Potency is 23.7 µM (active) and 17.2 µM (active) in assay [11]; 19.3 µM (active) in assay [13].

With `COC(=O)c1ccccc1`, the Potency entry in assay [1], in [3], in assay [4], in [5], in assay [6] and in [10] was “inactive” each time. Further, the Potency entry in assay [11], in assay [13], in assay [14], in assay [15], in [16] and in assay [17] was “inactive” each time. Moreover, the result in [2] and in assay [7] was inactive.
